# Records with an inconclusive call do not appear. Activity calls are given as the source filed them. How the source made its calls: active means hit-call score of the fitted dose curve at least 0.9, where 1 is the maximum; inconclusive means response in the unintended direction; inactive means score below 0.9.
# Columns and labels:
# [1] = molecular target: zebrafish Estrogen Receptor (ESR1), esr1 (gene 259252) (UniProt P57717); assay: ATG_zfER1_XSP1: Attagene TRANS-FACTORIAL Multi-Species (XSP1) HepG2 Assay for zebrafish Estrogen Receptor (ESR1) (AID 2283772)
# Chain of zebrafish Estrogen Receptor (ESR1), esr1 (gene 259252) (P57717 whole entry, looked up, the tested form may be a part): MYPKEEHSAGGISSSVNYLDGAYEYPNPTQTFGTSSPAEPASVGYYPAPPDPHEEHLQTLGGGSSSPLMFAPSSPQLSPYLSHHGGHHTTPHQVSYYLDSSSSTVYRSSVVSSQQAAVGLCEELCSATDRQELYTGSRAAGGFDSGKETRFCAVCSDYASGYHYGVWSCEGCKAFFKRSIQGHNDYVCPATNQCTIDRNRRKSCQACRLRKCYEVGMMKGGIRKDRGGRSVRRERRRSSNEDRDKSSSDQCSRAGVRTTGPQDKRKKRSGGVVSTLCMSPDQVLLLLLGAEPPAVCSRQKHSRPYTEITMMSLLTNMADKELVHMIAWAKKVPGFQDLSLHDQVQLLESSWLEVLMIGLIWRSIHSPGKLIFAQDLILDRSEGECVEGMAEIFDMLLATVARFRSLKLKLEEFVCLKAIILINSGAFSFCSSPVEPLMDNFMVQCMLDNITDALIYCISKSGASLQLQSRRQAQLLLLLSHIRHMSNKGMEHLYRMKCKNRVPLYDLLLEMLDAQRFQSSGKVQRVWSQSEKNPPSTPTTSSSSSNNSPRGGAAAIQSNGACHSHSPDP
# Procedure, shortened: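 HepG2 cells were transiently transfected with multiplexed GAL4-UAS reporter units driven by chimeric NR-GAL4 proteins, dosed for 24 h with 3 nM 6-alpha-fluorotestosterone present, and reporter mRNA quantified by RT-PCR and capillary electrophoresis versus DMSO.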
# [2] = test system: zebrafish Estrogen Receptor (ESR2B), gene 317733; assay: ATG_zfER2b_XSP1: Attagene TRANS-FACTORIAL Multi-Species (XSP1) HepG2 Assay for zebrafish Estrogen Receptor (ESR2B) (AID 2283773)
# Procedure, shortened: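 Gain-of-signal endpoint relative to DMSO: reporter transcript levels quantified by RT-PCR and capillary electrophoresis after 24 h compound exposure of HepG2 cells expressing a zebrafish ER2b-Gal4 chimera.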
# [3] = test system: frog Estrogen Receptor (ESR2), gene 100174814; assay: ATG_frER2_XSP1: Attagene TRANS-FACTORIAL Multi-Species (XSP1) HepG2 Assay for frog Estrogen Receptor (ESR2) (AID 2283774)
# Procedure, shortened: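 Transactivation of an exogenous receptor-Gal4 fusion is tracked in transfected HepG2 cells via induced reporter transcript levels. After 24 h treatment, RT-PCR with capillary electrophoresis quantifies signal gain over DMSO.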
# [4] = test system: frog Estrogen Receptor (ESR1), gene 398734; assay: ATG_frER1_XSP1: Attagene TRANS-FACTORIAL Multi-Species (XSP1) HepG2 Assay for frog Estrogen Receptor (ESR1) (AID 2283777)
# Procedure, shortened: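 Human hepatoma HepG2 cells carried transiently transfected multiplexed Gal4-driven reporters and were exposed to test chemicals for 24 hours. Transcripts were quantified by fluorescent RT-PCR with capillary electrophoresis, referenced to DMSO.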
# [5] = test system: zebrafish Estrogen Receptor (ESR2A), gene 317734; assay: ATG_zfER2a_XSP1: Attagene TRANS-FACTORIAL Multi-Species (XSP1) HepG2 Assay for zebrafish Estrogen Receptor (ESR2A) (AID 2283778)
# Procedure, shortened: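 Cells were transfected, dosed for 24 h, then total RNA was isolated. After oligo(dT) reverse transcription, reporter sequences were amplified, FAM-labelled by primer extension, digested with HpaI and sized by capillary electrophoresis; DMSO served as baseline.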
# [6] = molecular target: chicken Estrogen Receptor (ESR1), ESR1 (gene 396099) (UniProt P06212); assay: ATG_chERa_XSP1: Attagene TRANS-FACTORIAL Multi-Species (XSP1) HepG2 Assay for chicken Estrogen Receptor (ESR1) (AID 2283779)
# Chain of chicken Estrogen Receptor (ESR1), ESR1 (gene 396099) (P06212 whole entry, looked up, the tested form may be a part): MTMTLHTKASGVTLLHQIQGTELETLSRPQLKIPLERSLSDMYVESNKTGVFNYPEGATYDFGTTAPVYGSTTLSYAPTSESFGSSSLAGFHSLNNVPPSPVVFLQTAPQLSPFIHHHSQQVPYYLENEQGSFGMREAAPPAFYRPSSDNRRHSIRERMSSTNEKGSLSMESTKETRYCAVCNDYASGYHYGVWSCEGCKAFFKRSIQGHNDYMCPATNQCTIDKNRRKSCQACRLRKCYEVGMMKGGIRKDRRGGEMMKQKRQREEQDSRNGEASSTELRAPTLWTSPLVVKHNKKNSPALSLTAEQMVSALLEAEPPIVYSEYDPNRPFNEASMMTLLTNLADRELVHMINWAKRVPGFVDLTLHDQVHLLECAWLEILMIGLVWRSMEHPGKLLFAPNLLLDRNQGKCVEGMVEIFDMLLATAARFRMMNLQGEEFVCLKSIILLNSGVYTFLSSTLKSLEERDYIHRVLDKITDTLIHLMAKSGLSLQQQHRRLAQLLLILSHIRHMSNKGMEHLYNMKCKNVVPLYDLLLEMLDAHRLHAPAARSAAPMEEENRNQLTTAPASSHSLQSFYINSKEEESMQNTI
# Procedure, shortened: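 Human liver HepG2, transient MRTU transfection (NR-Gal4 chimeras, GAL4-UAS reporters); 24 h compound exposure; 3 nM 6-alpha-fluorotestosterone in medium. Total RNA → RT-PCR → 6-FAM primer extension → HpaI → CE. Positive direction vs DMSO baseline.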
# [7] = molecular target: Estrogen receptor (Homo sapiens) (UniProt P03372); assay: ATG_hERa_XSP1: Attagene TRANS-FACTORIAL Multi-Species (XSP1) HepG2 Assay for human Estrogen Receptor (ESR1) (AID 2283780)
# Chain of Estrogen receptor (Homo sapiens) (P03372 whole entry, looked up, the tested form may be a part): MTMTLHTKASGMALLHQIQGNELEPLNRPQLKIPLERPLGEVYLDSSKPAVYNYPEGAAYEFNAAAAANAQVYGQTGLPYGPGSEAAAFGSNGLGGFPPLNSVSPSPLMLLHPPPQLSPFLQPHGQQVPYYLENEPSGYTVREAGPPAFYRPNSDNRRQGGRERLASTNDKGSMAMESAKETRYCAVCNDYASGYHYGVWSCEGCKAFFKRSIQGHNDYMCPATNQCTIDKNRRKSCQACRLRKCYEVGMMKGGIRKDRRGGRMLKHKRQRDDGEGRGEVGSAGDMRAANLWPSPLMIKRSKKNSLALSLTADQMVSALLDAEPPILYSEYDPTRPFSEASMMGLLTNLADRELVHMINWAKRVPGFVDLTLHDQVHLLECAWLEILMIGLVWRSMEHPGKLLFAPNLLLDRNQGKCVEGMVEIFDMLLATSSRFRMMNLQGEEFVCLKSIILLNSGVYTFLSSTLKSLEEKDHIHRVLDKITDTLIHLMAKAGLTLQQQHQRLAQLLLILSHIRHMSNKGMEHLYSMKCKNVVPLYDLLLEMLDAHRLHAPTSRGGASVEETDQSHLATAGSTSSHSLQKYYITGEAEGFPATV
# Procedure, shortened: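 HepG2 cells transiently transfected with GAL4-UAS reporter units and chimeric NR-Gal4 constructs; 24 h after dosing, reporter mRNA quantified by RT-PCR and capillary electrophoresis. Medium contained 3 nM 6-alpha-fluorotestosterone; activity fitted as gain-of-signal versus DMSO.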
# [8] = test system: turtle Estrogen Receptor (ESR1), gene 101933533; assay: ATG_trERa_XSP1: Attagene TRANS-FACTORIAL Multi-Species (XSP1) HepG2 Assay for turtle Estrogen Receptor (ESR1) (AID 2283781)
# Procedure, shortened: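 Activity was taken as gain of reporter transcript over DMSO controls. HepG2 cells carrying GAL4-UAS-driven reporters were exposed for 24 h before RNA was extracted and reporter sequences were measured by fluorescence after capillary separation.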
# [9] = molecular target: Estrogen receptor beta (Homo sapiens) (UniProt Q92731); assay: ATG_hERb_XSP1: Attagene TRANS-FACTORIAL Multi-Species (XSP1) HepG2 Assay for human Estrogen Receptor (ESR2) (AID 2283788)
# Chain of Estrogen receptor beta (Homo sapiens) (Q92731 whole entry, looked up, the tested form may be a part): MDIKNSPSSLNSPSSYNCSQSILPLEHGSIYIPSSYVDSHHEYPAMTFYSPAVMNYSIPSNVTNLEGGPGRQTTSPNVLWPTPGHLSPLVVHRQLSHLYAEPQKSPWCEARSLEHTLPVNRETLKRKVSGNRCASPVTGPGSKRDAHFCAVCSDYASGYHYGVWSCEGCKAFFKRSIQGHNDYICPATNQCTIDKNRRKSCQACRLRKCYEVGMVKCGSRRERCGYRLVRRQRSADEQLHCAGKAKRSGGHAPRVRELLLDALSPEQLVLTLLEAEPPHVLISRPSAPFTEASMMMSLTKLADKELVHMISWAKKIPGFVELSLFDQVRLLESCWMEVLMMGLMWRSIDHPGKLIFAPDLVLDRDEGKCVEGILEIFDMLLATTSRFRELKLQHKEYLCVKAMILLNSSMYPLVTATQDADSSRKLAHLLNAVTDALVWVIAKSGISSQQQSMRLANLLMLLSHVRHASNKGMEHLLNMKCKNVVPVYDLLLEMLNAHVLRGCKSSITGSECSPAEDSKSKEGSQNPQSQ
# Procedure, shortened: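 Measured endpoint is transcriptional gain of signal from a GAL4-UAS reporter controlled by chimeric ERβ in HepG2 liver cells. Exposure lasts 24 h alongside 3 nM 6-alpha-fluorotestosterone, with DMSO as negative control.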
# [10] = molecular target: GAL4 Transcription Factor (Internal Marker), GAL4 (gene 855828) (UniProt P04386); assay: ATG_GAL4_XSP1: Attagene TRANS-FACTORIAL Multi-Species (XSP1) HepG2 Assay for GAL4 Transcription Factor (Internal Marker) (AID 2283789)
# Chain of GAL4 Transcription Factor (Internal Marker), GAL4 (gene 855828) (P04386 whole entry, looked up, the tested form may be a part): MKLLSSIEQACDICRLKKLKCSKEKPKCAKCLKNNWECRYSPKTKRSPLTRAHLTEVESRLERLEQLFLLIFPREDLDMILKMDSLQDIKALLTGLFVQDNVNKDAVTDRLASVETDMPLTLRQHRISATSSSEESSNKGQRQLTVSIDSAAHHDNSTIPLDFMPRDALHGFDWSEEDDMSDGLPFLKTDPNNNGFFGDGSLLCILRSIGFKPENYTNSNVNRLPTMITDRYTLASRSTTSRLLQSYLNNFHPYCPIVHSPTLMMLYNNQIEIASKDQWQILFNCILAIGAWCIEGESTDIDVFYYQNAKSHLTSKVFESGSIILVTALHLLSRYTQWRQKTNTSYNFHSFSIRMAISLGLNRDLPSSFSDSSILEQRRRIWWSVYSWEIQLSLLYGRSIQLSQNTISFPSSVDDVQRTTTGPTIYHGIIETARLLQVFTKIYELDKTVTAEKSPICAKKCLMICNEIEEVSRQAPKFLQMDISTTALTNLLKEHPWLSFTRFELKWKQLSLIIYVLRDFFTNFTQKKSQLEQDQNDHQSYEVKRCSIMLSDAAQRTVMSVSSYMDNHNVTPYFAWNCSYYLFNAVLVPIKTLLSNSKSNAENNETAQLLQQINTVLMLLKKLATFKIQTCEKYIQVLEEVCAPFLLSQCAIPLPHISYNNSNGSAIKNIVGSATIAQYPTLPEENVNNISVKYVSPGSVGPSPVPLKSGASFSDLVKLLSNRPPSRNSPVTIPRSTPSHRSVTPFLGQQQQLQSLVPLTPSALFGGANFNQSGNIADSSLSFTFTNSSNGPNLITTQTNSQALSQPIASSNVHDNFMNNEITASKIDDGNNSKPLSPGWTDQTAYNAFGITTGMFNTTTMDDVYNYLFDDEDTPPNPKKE
# Procedure, shortened: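 HepG2 cells transiently transfected with multiplexed GAL4-UAS reporter units were exposed for 24 h with 3 nM 6-alpha-fluorotestosterone present. Reporter mRNA was quantified by RT-PCR, FAM labelling, HpaI digestion and capillary electrophoresis; background-control readout, gain-of-signal versus DMSO.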
# [11] = ATG_M_06_XSP1: Attagene TRANS-FACTORIAL Multi-Species (XSP1) HepG2 Assay for M06 Transcription Factor (Internal Marker) (AID 2283790)
# Procedure, shortened: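 Transfected HepG2 multi-reporter system treated 24 h in the presence of 3 nM 6-alpha-fluorotestosterone. The M06 internal marker transcript was quantified by RT-PCR with capillary electrophoresis as a background control, and gain of signal was scored versus DMSO.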
# [12] = ATG_M_61_XSP1: Attagene TRANS-FACTORIAL Multi-Species (XSP1) HepG2 Assay for M61 Transcription Factor (Internal Marker) (AID 2283797)
# Procedure, shortened: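 HepG2 cells transiently transfected with multiplexed GAL4-driven reporter units, dosed 24 h with 3 nM 6-alpha-fluorotestosterone present. Reporter mRNA quantified by RT-PCR, 6-FAM labelling, HpaI digestion and capillary electrophoresis; internal-marker background control, gain of signal versus DMSO.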
# [13] = ATG_M_32_XSP1: Attagene TRANS-FACTORIAL Multi-Species (XSP1) HepG2 Assay for M32 Transcription Factor (Internal Marker) (AID 2283799)
# Procedure, shortened: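 HepG2 cells transiently transfected with multi-species TRANS reporter units, dosed 24 h with 3 nM 6-alpha-fluorotestosterone present. Internal-marker reporter mRNA quantified by RT-PCR and capillary electrophoresis; positive-direction fit versus DMSO.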
# [14] = molecular target: Peroxisome proliferator-activated receptor gamma (Homo sapiens) (UniProt P37231); assay: ATG_hPPARg_XSP1: Attagene TRANS-FACTORIAL Multi-Species (XSP1) HepG2 Assay for human Peroxisome Proliferator-activated Receptor gamma (PPARg) (AID 2283800)
# Chain of Peroxisome proliferator-activated receptor gamma (Homo sapiens) (P37231 whole entry, looked up, the tested form may be a part): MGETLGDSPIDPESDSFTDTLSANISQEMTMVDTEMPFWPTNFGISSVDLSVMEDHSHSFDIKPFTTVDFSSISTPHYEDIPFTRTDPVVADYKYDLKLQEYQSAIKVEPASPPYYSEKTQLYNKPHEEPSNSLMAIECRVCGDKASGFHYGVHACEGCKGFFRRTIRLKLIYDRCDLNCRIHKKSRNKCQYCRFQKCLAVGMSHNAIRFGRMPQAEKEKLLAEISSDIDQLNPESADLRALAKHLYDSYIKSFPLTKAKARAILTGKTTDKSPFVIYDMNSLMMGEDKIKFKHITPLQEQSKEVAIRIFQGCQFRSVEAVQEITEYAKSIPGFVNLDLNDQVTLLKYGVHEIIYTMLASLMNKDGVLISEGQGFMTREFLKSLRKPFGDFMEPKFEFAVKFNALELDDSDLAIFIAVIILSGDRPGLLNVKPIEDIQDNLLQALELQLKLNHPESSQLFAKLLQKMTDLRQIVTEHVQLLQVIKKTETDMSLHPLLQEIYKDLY
# Procedure, shortened: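 HepG2 cells transiently transfected with GAL4-UAS reporter units carrying chimeric NR-Gal4 proteins; 3 nM 6-alpha-fluorotestosterone present. After 24 h dosing, reporter mRNA quantified by RT-PCR and capillary electrophoresis; gain of signal relative to DMSO.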
# AR (gene 367) [15] = molecular target: AR (gene 367) (UniProt P10275); assay: ACEA_AR_antagonist_80hr: ACEA Biosciences xCELLigence Real-Time Cell Analysis on Androgen Receptor Antagonism for Proliferation (AID 2283787);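 further: 22Rv1 human prostate cancer cells with growth followed by electrical impedance; hits lower the impedance growth signal relative to DMSO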
# Chain of AR (gene 367) (P10275 whole entry, looked up): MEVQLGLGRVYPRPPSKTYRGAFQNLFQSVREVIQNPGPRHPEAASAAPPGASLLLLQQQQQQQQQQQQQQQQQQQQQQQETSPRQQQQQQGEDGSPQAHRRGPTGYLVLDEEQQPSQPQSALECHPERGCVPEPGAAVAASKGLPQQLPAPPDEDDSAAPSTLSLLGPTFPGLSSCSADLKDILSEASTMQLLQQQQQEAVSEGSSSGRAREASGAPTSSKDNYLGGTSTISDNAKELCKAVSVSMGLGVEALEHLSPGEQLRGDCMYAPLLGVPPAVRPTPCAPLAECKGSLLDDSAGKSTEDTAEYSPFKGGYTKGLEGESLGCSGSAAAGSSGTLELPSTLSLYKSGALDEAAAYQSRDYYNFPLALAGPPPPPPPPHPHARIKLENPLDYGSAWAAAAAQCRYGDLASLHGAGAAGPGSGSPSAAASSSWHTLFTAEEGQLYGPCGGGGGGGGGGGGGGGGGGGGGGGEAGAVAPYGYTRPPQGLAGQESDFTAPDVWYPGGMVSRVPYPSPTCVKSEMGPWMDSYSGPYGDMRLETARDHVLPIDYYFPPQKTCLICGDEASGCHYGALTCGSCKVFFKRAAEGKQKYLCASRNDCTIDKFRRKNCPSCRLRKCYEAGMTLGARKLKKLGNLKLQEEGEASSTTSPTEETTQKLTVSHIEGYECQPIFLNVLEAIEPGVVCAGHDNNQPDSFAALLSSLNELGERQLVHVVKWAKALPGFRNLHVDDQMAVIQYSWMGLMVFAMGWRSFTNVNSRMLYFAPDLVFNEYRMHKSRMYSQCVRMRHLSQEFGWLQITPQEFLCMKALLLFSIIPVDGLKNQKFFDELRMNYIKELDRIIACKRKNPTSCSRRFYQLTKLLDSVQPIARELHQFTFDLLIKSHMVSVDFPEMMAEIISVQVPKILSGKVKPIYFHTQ
# Procedure, shortened: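 Growth-kinetic antagonist readout in 22Rv1 cells, taken 80 h after continuous compound exposure. Activity fitted as signal loss relative to DMSO negative control.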
# [16] = ACEA_AR_agonist_AUC_viability: ACEA Biosciences xCELLigence Real-Time Cell Analysis on Androgen Receptor Agonism for Viability (AID 2283775);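 on AC50: viability read 80 hours after compound addition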
# Procedure, shortened: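 Real-time impedance tracking of 22Rv1 growth, readings every 5 min for 5 h then hourly; area-under-curve viability endpoint at 80 hours, relative to DMSO. Compounds at eight concentrations, 1:4 steps, top 100 uM, n = 2.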
# [17] = ACEA_ER_AUC_viability: ACEA Biosciences xCELLigence Real-Time Cell Analysis on Estrogen Receptor Agonism for Viability (AID 2283782);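 further: continuous compound exposure with impedance area under curve over 80 h; hit means loss of impedance signal meaning reduced cell growth or viability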
# Procedure, shortened: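 T-47D; phenol red-free RPMI1640 + 10% CS-FBS; 8 conc., 1:4 serial, max 100 uM final, ≤0.5% DMSO; n = 2; continuous exposure; impedance monitored to 80 h post-dose; AUC vs DMSO.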
# [18] = ACEA_AR_antagonist_AUC_viability: ACEA Biosciences xCELLigence Real-Time Cell Analysis on Androgen Receptor Antagonism for Viability (AID 2283776);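 further: 22Rv1 human prostate cancer cells growing on impedance electrode plates; hits lower the growth signal relative to DMSO meaning cytotoxicity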
# Procedure, shortened: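 Viability endpoint from label-free cell-index monitoring: 22Rv1 cultures treated with an eight-point 1:4 dilution series starting at 100 uM final, AUC at 80 h fitted against DMSO.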
# [19] = STM_H9_NormalizedViability: Cytotoxicity Assessment at 120 hours in the Stemina devTOX quickPredict H9 human embryonic stem cell (hESC)-based Assay (AID 2283784)
# Procedure, shortened: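 Pluripotent H9 hESCs were exposed, with chemical and media replaced every 24 h. Viability was read by CellTiter-Fluor fluorescence, background-corrected and normalized to the 0.1% DMSO neutral control per plate. Loss of signal was fitted.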
# AR (gene 367) [20] = molecular target: AR (gene 367) (UniProt P10275); assay: ACEA_AR_agonist_80hr: ACEA Biosciences xCELLigence Real-Time Cell Analysis on Androgen Receptor Agonism for Proliferation (AID 2283783);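 further: hits increase impedance growth signal above DMSO baseline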
# Procedure, shortened: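 Androgen-driven proliferation in 22Rv1 cells is tracked as electrical impedance, taken 80 h after continuous exposure to compound (eight concentrations, 1:4 steps, maximum 100 uM final). Activity is fitted in the positive direction with DMSO as baseline.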
structure (smiles),measurement,setting,value
O=P(OC(CCl)CCl)(OC(CCl)CCl)OC(CCl)CCl,outcome,[1],inactive
same,AC50,[2],20.8 µM (active)
same,AC50,[3],26 µM (active)
same,AC50,[4],3.06 µM (active)
same,outcome,[5],inactive
same,AC50,[6],3.85 µM (active)
same,AC50,[7],2.78 µM (active)
same,AC50,[8],5.66 µM (active)
same,AC50,[9],26 µM (active)
same,outcome,[10],inactive
same,outcome,[11],inactive
same,outcome,[12],inactive
same,outcome,[13],inactive
same,outcome,[14],inactive
Cc1ccc(N)cc1O,AC50,AR (gene 367) [15],74.4 µM (active)
Oc1ccc2c(c1)-c1ccccc1C2,AC50,AR (gene 367) [15],50 µM (active)
Cc1ccc(S(=O)(=O)O)cc1C,outcome,[16],inactive
same,outcome,[17],inactive
CC(C)(O)c1coc(S(=O)(=O)NC(=O)Nc2c3c(cc4c2CCC4)CCC3)c1,outcome,[16],inactive
same,outcome,[17],inactive
CCCCCCCCO,outcome,[16],inactive
same,outcome,[17],inactive
COc1cccc(-c2ccc(/C=C\CN3CCCCCC3)cc2Cl)c1,AC50,[16],62.7 µM (active)
same,AC50,[18],45.2 µM (active)
same,AC50,[17],56.3 µM (active)
same,AC50,[19],1.1 µM (active)
CCOCCO,outcome,[16],inactive
same,outcome,[17],inactive
COCCOc1cc2cc(C(=O)NC3CCN(C(C)C)CC3)n(CC(=O)Nc3ccc(Cl)cn3)c2cn1,AC50,[16],40.9 µM (active)
same,outcome,[17],inactive
CC[C@H]1CC[C@H](NCc2cc3c(cc2OC)[C@H]2C[C@H]2C(=O)N3C)[C@H](c2ccccc2)N1,AC50,[16],17.5 µM (active)
same,AC50,[18],18.2 µM (active)
same,AC50,[17],18.5 µM (active)
same,AC50,[19],9.43 µM (active)
CCCN(C1CCN(C(=O)C2CCNCC2)CC1)[C@@H]1CCc2ccc(OC)cc2C1,AC50,[16],75 µM (active)
same,AC50,[18],50 µM (active)
same,outcome,AR (gene 367) [20],inactive
same,AC50,AR (gene 367) [15],63.9 µM (active)
Cn1c(=O)c2c(ncn2C)n(C)c1=O,outcome,[16],inactive
same,outcome,[18],inactive
same,outcome,[17],inactive
same,outcome,[19],inactive
CC(C)CCO,outcome,[16],inactive
same,outcome,[18],inactive
same,outcome,[19],inactive
Clc1nc(Cl)c(Cl)c(Cl)c1Cl,outcome,[16],inactive
same,AC50,[17],92 µM (active)
Cc1ccc(O)cc1,outcome,[16],inactive
same,outcome,[18],inactive
same,outcome,[17],inactive
same,outcome,AR (gene 367) [15],inactive
O=C(CCCCCCCCc1cccnc1)N1CCC(C=C(c2ccccc2)c2ccccc2)CC1,AC50,[16],11.4 µM (active)
same,AC50,[18],12.1 µM (active)
same,outcome,AR (gene 367) [20],inactive
same,AC50,AR (gene 367) [15],7.53 µM (active)
CC(C)CC(C)(O)C#CC(C)(O)CC(C)C (stereo not drawn),outcome,[16],inactive
same,outcome,[18],inactive
same,outcome,[19],inactive
Cn1cnc([N+](=O)[O-])c1Sc1ncnc2nc[nH]c12,AC50,[16],1.15 µM (active)
same,AC50,[18],1.52 µM (active)
same,AC50,[17],1.42 µM (active)
same,AC50,[19],4.02 µM (active)
O=C1CCC(N2C(=O)c3ccccc3C2=O)C(=O)N1 (stereo not drawn),outcome,[16],inactive
same,outcome,[17],inactive
CCn1nc(Cc2ccccc2)cc1C1CCN(C[C@H]2C[C@H](N(C)[C@@H](C(=O)O)C(C)C)C[C@@H]2c2cccc(F)c2)CC1,AC50,[16],36 µM (active)
same,AC50,[17],7.91 µM (active)
CC(C)=CCCC(C)CCO (stereo not drawn),outcome,[16],inactive
same,outcome,[18],inactive
same,outcome,[17],inactive
same,outcome,AR (gene 367) [15],inactive
CCCCCCc1ccc(O)cc1O,AC50,[16],16.1 µM (active)
same,AC50,[18],13.7 µM (active)
same,AC50,[17],80.1 µM (active)
same,AC50,AR (gene 367) [15],11 µM (active)
O=C(O)c1cccc(N(Cc2cccnc2)c2ccc(OC(F)F)c(OC(F)F)c2)c1,AC50,[16],88.2 µM (active)
same,AC50,[18],76.9 µM (active)
same,AC50,AR (gene 367) [20],10.5 µM (active)
same,AC50,AR (gene 367) [15],77.6 µM (active)

# From PubChem BioAssay (EPA / NIEHS)
